Compounds without any hit were thinned out: in the full panel of roughly 79,000, 15% have a hit. Values without a mark were called inactive. Active and inactive are the calls of the source. Rule as the data show it: active = growth inhibition above about 70%; inactive = the rest.
Tests used:
[1] = NCI Yeast Anticancer Drug Screen. Data for the rad50 strain (AID 155);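 also: 0% = growth of vehicle-only cultures of the same strain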; conditions: S. cerevisiae rad50 strain growth inhibition; at 50.0 µM; hits give high values
Outline: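 DNA repair mutant yeast, compound exposure, growth read-out; inhibition is taken relative to vehicle.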

[2] = NCI Yeast Anticancer Drug Screen. Data for the mec2-1 strain (AID 157); conditions: S. cerevisiae mec2-1 strain, at 50.0 µM, hits give high values
Outline: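 Readout is yeast growth inhibition, normalised to vehicle-treated controls, in the mec2-1 strain exposed to compound.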

[3] = NCI Yeast Anticancer Drug Screen. Data for the sgs1 mgt1 strain (AID 161);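 also: 0% = growth of cultures given vehicle only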; conditions: S. cerevisiae sgs1 mgt1 strain, at 50.0 µM, hits give high values
Outline: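 This yeast growth screen uses a strain with defined DNA-repair lesions; compound-treated growth is compared with vehicle-treated growth.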

[4] = NCI Yeast Anticancer Drug Screen. Data for the cln2 rad14 strain (AID 165);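 also: 0% = growth equal to vehicle treated cultures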; conditions: S. cerevisiae cln2 rad14 strain, at 50.0 µM, hits give high values
Outline: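 Relative to vehicle controls, growth inhibition of compound-treated cln2 rad14 yeast was recorded.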

[5] = NCI Yeast Anticancer Drug Screen. Data for the bub3 strain (AID 167); conditions: S. cerevisiae bub3 mutant strain, at 50.0 µM, hits give high values
Outline: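 In this screen, a yeast mutant lacking normal mitotic checkpoint function is challenged with compound. Relative growth versus vehicle gives the inhibition value.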

[6] = NCI Yeast Anticancer Drug Screen. Data for the mlh1 rad18 strain (AID 175); conditions: S. cerevisiae mlh1 rad18 strain growth inhibition; at 50.0 µM; hits give high values
Outline: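 Test agents were incubated with a yeast strain of defined genotype (DNA damage repair defect). Inhibition of growth was derived by comparison with vehicle-exposed cultures.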

Row | SMILES | growth inhibition [1] | growth inhibition [2] | growth inhibition [3] | growth inhibition [4] | growth inhibition [5] | growth inhibition [6]
1 | CC(=O)ON(C(C)=O)c1ccc(C(N)=O)cc1 | -16.6% | 6.8% | -13.2% | 6.25% | -15.3% | -71.5%
2 | Cc1ccc2c(=O)cc(-c3cccc(F)c3)[nH]c2n1 | -4.9% | -0.9% | -11% | 23.9% | -6.25% | -16.4%
3 | CCOC(=O)CC(C)C(Br)(C(=O)OCC)C(=O)OCC (stereo unspecified) | 47.5% | 93.5% (active) | 89.4% (active) | 20.5% | 93.4% (active) | 95.4% (active)
4 | COc1cc(Br)c(C=Nc2cccc3ccc(OS(=O)(=O)c4ccc([N+](=O)[O-])cc4)cc23)cc1OC | 7.6% | -16.6% | 0.65% | 4.3% | 5.5% | 15.6%
5 | NC1=C(O)C(=O)C(c2ccc(C3OC(N)=C(O)C3=O)cc2)O1 (stereo unspecified) | -8.15% | -17.6% | -18.6% | -0.3% | -27.6% | -3.5%
6 | C=CC(=O)Nc1ccc(Br)cc1 | 2.85% | -9.2% | -4.35% | -6.9% | 8.65% | 2.35%
7 | O=C(O)C12CCCC(CCC1)C2 | -2.2% | 1.05% | -3.8% | -4.35% | -0.2% | -0.55%
8 | O=C(Nc1ccccc1CC(O)c1ccc2c(c1)OCO2)c1ccccc1 (stereo unspecified) | 19.1% | -8.1% | 3.65% | -22.8% | 11.6% | 13.8%
9 | CC(C)(C)n1nc(C2CC2)cc1NC(=O)Nc1ccc(Cl)cc1 | -0.55% | -8.25% | -8.55% | 8.85% | -2.55% | 2.4%
10 | O=[N+]([O-])c1nc(-[n+]2ccccc2)[n-]c1Br | 4.65% | -1.05% | -1.9% | -49.9% | 4.1% | 8.8%
11 | NCCOc1ccccn1 | -1.7% | -10.8% | -0.6% | -10.7% | 1% | -1.9%
12 | C=CCOc1cc(=O)[nH]c2ccccc12 | -14.1% | -4.4% | -0.9% | -51.1% | -0.45% | 2.9%
13 | c1ccc2c(c1)NCCOCCNc1ccccc1OCCNCCO2 | -1.5% | 36.5% | 14.1% | -4.1% | 30.1% | 6.75%
14 | COC(=O)C1=C(\O)C[C@@]2(C)CC[C@@H](C(=O)OC)C2C/C=C\1C(=O)OC (stereo partly specified) | -4.75% | -6.25% | 0.05% | 11.1% | -8.6% | 34.8%
15 | CCOC(=O)CCC[Si](CC)(CC)CC | 13.9% | 12.3% | 1.5% | -22.1% | -15% | 5.9%
16 | C=CCNC(=O)OCCCl | 6% | -1.45% | -9.6% | 5.95% | -4.5% | 15.1%
17 | NC(=O)N/N=C1\CC2CC1C1CCCC21 (stereo unspecified) | 8.05% | 5.35% | -1.75% | -0.5% | -8.9% | 15.3%
18 | CCCCCCCCCCCC(=O)N/N=C(\c1ccccc1)c1ccc(Cl)cc1 | 91.5% (active) | 88.2% (active) | 93.5% (active) | 86.9% (active) | 76.5% (active) | 91.3% (active)
19 | O=C(O)/C=C\CCCCC(=O)O | 35.4% | 0.95% | 15.1% | 6.75% | 13.8% | 37.5%
20 | Cc1cc(Cl)ccc1NC(=O)C(=O)C(C(=O)c1ccccc1)C1OC(=O)c2ccccc21 (stereo unspecified) | 20.9% | -7.45% | 14.2% | 14.6% | -3.25% | -9.75%
21 | COc1ccc(C(=O)/C=c2/c(CC(=O)c3ccc(OC)cc3)nc3nnc(N)n23)cc1 | 15.5% | -4.05% | -6.25% | 21.9% | 1.45% | 8.6%

Row | SMILES | growth inhibition [1] | growth inhibition [2] | growth inhibition [3] | growth inhibition [4] | growth inhibition [5] | growth inhibition [6]
22 | O=C(c1cccc(Cl)c1)c1cccc(Cl)c1 | 1.2% | -14.8% | -0.9% | 2.35% | 5.15% | -3.25%
23 | COc1nc(N=P(c2ccccc2)(c2ccccc2)c2ccccc2)cc(=O)[nH]1 | 4.3% | 1.6% | 26.9% | 27.7% | 21.9% | 4.65%
24 | c1ccc2[nH]c(CN3CCCCC3)cc2c1 | 7.15% | -10.1% | -8.95% | -18.8% | -13.2% | 11.8%
25 | CCCCCCCNC(C)=O | 14.1% | 15.5% | 3.6% | 10.1% | -0.7% | -5%
26 | CC1=NN(C(=O)Nc2ccccc2)C(=O)C2CCC(=O)N12 (stereo unspecified) | -6.3% | -4.55% | -3.55% | 3.85% | -1% | -8.1%
27 | CC(COCc1ccccc1)C1OC(C)(C)OC(C#N)C1C (stereo unspecified) | -1.05% | -1.4% | -4.8% | -20.4% | 11.7% | 14.3%
28 | CCN(c1ccc(Br)cc1)c1ccc(Br)cc1 | -14.2% | -20.1% | -23.2% | -7.75% | 3.75% | 7.55%
29 | CC1(C)OC(=O)C(C)(C)OC1=O | -11.7% | -5% | 7.05% | 12.3% | 8.4% | -3.15%
30 | COc1cc(N=Nc2cccc(S(=O)(=O)O)c2)ccc1NC(=O)c1ccc(C(=O)Nc2ccc(N=Nc3cccc(S(=O)(=O)O)c3)cc2OC)cc1 | 3.35% | 17.4% | 23% | -8.2% | -13.8% | 21.2%
31 | O=C1NC(Cc2cccc(I)c2)C(=O)N1c1ccccc1 (stereo unspecified) | 37.3% | 3.1% | 31.9% | 28.8% | 16.4% | 29.4%
32 | COC(=O)C[CH2][Ge]([CH3])([CH3])[S]c1ccccc1 | 52.9% | 27.1% | 34.1% | 4.3% | 15.4% | 18.1%
33 | CC(=O)Nc1c(C)cccc1[N+](=O)[O-] | 5.35% | -14.2% | 0% | -17.6% | 2.8% | 3.65%
34 | O=C(N=Nc1c(O)[nH]c2ccccc12)c1ccncc1 | -10.8% | 2.15% | -9.25% | -19.4% | -7.4% | 11.1%
35 | COc1cccc(C(Nc2nncs2)Nc2nncs2)c1 | 3.1% | -9.2% | -8.45% | 13.9% | -20.3% | 16.1%
36 | CC1=CC(=O)[C@@H]2C[C@H]1C2(C)C | 15.3% | 12.8% | -33.9% | -2.9% | -2.1% | 22.2%
37 | S=c1cc(-c2ccccc2)oc2ccccc12 | 9.35% | 10.8% | -1.1% | 6.85% | 4.85% | -2.8%
38 | CCOc1ccc(NC(=O)C(=O)CC(=O)c2sc(NNC(C)=O)nc2C)cc1 | -21.1% | 2.95% | 17.5% | 14.4% | 5.4% | -8%
39 | NNC(=O)c1ccccc1O | 36% | 14.4% | 15.5% | -12.3% | 13.4% | 62%
40 | O=C(O)C1=C/C(=C\C=[N+]2c3cc(O)c(OC4OC(CO)C(O)C(O)C4O)cc3CC2C(=O)[O-])CC(C(=O)O)N1 (stereo unspecified) | -10.4% | -3.75% | 12.2% | -26.1% | 5.8% | 6%
41 | Cc1ccc(S(=O)(=O)N/N=C/C(C)C)cc1 | 14.2% | -15.6% | 4.75% | 17.8% | -14.8% | 24.2%
